In PubChem BioAssay (NCI):
This is part of a sample that, as a whole, favours compounds with a hit. Of some 83,000 tested, about 20% had one in any assay.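 96-well plates, one dose, 48 hours. Percent growth reported; active if below 10.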 Values without a mark were called inactive. Calls of active or inactive are those of the source.

What was measured:
Test in all cases: NCI-60 one-dose screen, 48 h (100 = growth as untreated, 0 = no growth, -100 = all killed)
Conditions in all cases: 10 µM unless noted
NCI-H23 lung = tested on: NCI-H23 lung
NCI-H226 lung = tested on: NCI-H226 lung
NCI-H322M lung = tested on: NCI-H322M lung
HOP-62 NSCLC = tested on: HOP-62 NSCLC
NCI-H460 lung = tested on: NCI-H460 lung
HOP-92 NSCLC = tested on: HOP-92 NSCLC
NCI-H522 lung = tested on: NCI-H522 lung
A549/ATCC NSCLC = tested on: A549/ATCC NSCLC
786-0 renal = tested on: 786-0 renal
COLO 205 colon = tested on: COLO 205 colon
DU-145 prostate = tested on: DU-145 prostate
K-562 leukemia = tested on: K-562 leukemia
MALME-3M melanoma = tested on: MALME-3M melanoma
MDA-MB-231 breast = tested on: MDA-MB-231 breast
RXF 393 renal = tested on: RXF 393 renal
SF-268 CNS = tested on: SF-268 CNS
SF-295 CNS = tested on: SF-295 CNS
SF-539 CNS = tested on: SF-539 CNS
M14 melanoma = tested on: M14 melanoma

| SMILES | growth (NCI-H23 lung) [%] | growth (NCI-H226 lung) | growth (NCI-H322M lung) | growth (HOP-62 NSCLC) | growth (NCI-H460 lung) | growth (HOP-92 NSCLC) | growth (NCI-H522 lung) | growth (A549/ATCC NSCLC) | growth (786-0 renal) | growth (COLO 205 colon) | growth (DU-145 prostate) [%] | growth (K-562 leukemia) | growth (MALME-3M melanoma) | growth (MDA-MB-231 breast) | growth (RXF 393 renal) | growth (SF-268 CNS) | growth (SF-295 CNS) | growth (SF-539 CNS) | growth (M14 melanoma) |
| --- | --- | --- | --- | --- | --- | --- | --- | --- | --- | --- | --- | --- | --- | --- | --- | --- | --- | --- | --- |
| COc1ccc(/C(=N\O)c2cc(OC)c(OC)c(OC)c2)c(OC)c1N | 34.7 | 78.2% | 48.4% | 39.7% | 6.35% (active) | 78.7% | -9.39% (active) | 43.2% | 34.7% | -0.741% (active) | 15.3 | 7.11% (active) | 48.9% | 36.9% | 16.8% | 42.1% | -9.97% (active) | -35.2% (active) | 7.17% (active) |
| CC(Br)C(OC(=O)c1ccccc1Cl)c1cc2c(cc1Br)OCO2 (centres undefined) | 78.3 | 76.6% | 82.7% | 108% | 91.8% | 68.5% | 87.9% | 91.5% | 80.7% | 126% | 92.7 | 94.6% | 92.9% | 94.3% | 77.8% | 86.1% | 101% | 100% | 86.6% |
| CCN(Cc1ccc(CN(CC)C(=O)C(Br)Br)cc1)C(=O)C(Br)Br | 43.3 | 59.1% | 26.3% | 74.8% | 2.41% (active) | 60.7% | 32.5% | 25.2% | 59.4% | 3.56% (active) | 14.1 | 27.1% | 52.6% | 28.2% | 67.9% | 51.6% | 45.9% | 53.6% | 24.9% |
| CCOC(=O)/C=C\C(=O)NC(N)=O | 102 | 96.9% | 104% | 87.8% | 110% | 94.5% | 90.3% | 77.8% | 103% | 115% | 106 | 94.4% | 102% | 103% | 101% | 106% | 106% | 108% | 96.7% |
| O=S(=O)(NCCCNc1cc(-c2cn(-c3ccccc3)nc2-c2cccc(O)c2)ccn1)c1cccc(F)c1 | 58.6 | 46.4% | 57.9% | 66.7% | 35.6% | 26% | 44.4% | 37% | 13.1% | -55.9% (active) | 59.4 | 1.85% (active) | 37.9% | 7.26% (active) | 40.1% | 60.7% | 9.83% (active) | 45.1% | 42.3% |
| O=C(O)c1ccc(-n2cc(CNc3ccc(C(F)(F)F)cc3)c(-c3ccccc3)n2)cc1 | 91.6 | 104% | 101% | 90.5% | 94.3% | 83.8% | 94.3% | 72.5% | 99.1% | 107% | 95.9 | 80.6% | 91.3% | 102% | 99.4% | 91.4% | 75% | 99.9% | 89% |
| O=c1[nH]c(CN2CCN(c3ccccc3F)CC2)nc2sc3c(c12)CCC3 | 105 | 102% | 98.9% | 92.4% | 123% | 89% | 98.7% | 110% | 95.8% | 91.9% | 109 | 109% | 96.4% | 96.3% | 160% | 121% | 144% | 98.6% | 108% |
| C[N+](C)(C)c1ccc(CC2c3ccccc3-c3ccccc32)cc1 | 78.5 | 82.2% | 87.8% | 38.9% | 87.3% | 28.8% | 59.9% | 62% | 73.9% | 59.8% | 101 | 70.6% | 74.9% | 74.7% | 103% | 42.4% | 79.1% | 25.5% | 75.4% |
| CCCCOc1nc2c(C)cccc2cc1C1CNC(=O)c2ccccc2N1 (centres undefined) | 80 | 89% | 105% | 56.2% | 56.2% | 62.6% | 44.8% | 60.1% | 46.2% | 90.8% | 86 | 19% | 86.1% | 65.3% | 78.3% | 66.9% | 52.5% | 68.3% | 54.7% |
| CC(C)N(Cc1ccc(CN(C(=O)CCl)C(C)C)cc1)C(=O)CCl | 19.8 | -2.93% (active) | 94.6% | -27.7% (active) | 35.8% | -65.4% (active) | -75.6% (active) | 57.4% | -85.1% (active) | -54.3% (active) | 12 | 14% | -63.2% (active) | -2.71% (active) | 45.6% | -50.7% (active) | 28.2% | -84% (active) | 1.15% (active) |
| CCc1c(C(=O)Nc2ccc3ccccc3c2)[nH]c(C)c1C(C)=O | 85.8 | 95.7% | 98.9% | 96.1% | 101% | 92.3% | 68.7% | 89.6% | 104% | 111% | 107 | 81.2% | 95.7% | 93.3% | 96.7% | 110% | 102% | 96.2% | 93.8% |
| COc1ncc(-c2ccc3ncnc(Nc4cccc(Cl)c4)c3c2)cc1NS(=O)(=O)CCN1CCOCC1 | 21.4 | 22.3% | -17.1% (active) | 17.5% | 10.3% | -26.3% (active) | 14% | -4.57% (active) | 10.5% | -6.87% (active) | 18.6 | 45.8% | -19.8% (active) | 16.4% | -30.7% (active) | 23% | -24.1% (active) | -18.9% (active) | 18.1% |
| CC/C=C\C[C@H](O)C/C=C1/C(=O)C(Cl)=C[C@@H]1C/C=C\CCCC(=O)O | 70.2 | 89.6% | 94.5% | 96.8% | 97.7% | 98.3% | -68.1% (active) | 100% | 75.2% | 47.6% | 75.9 | 3.74% (active) | 21.7% | 43.5% | 64.2% | 55.9% | 89.2% | 66% | 35.7% |
| COC(=O)CC/C(C)=N\Nc1ccc([N+](=O)[O-])cc1 | 95.8 | 76.3% | 76.5% | 59.7% | 24.8% | 92.7% | 38.4% | 24.6% | 75.4% | 54% | 85.5 | 4.87% (active) | 104% | 79.6% | 101% | 72.4% | 72.4% | 65.8% | 20.4% |
| CN(C)C/C=C/C(=O)Nc1cc2c(Nc3cccc(Cl)c3F)ncnc2cc1OCCOC(F)F | 60.9 | 40.3% | 7.68% (active) | 39.3% | 67.4% | -29% (active) | -19.2% (active) | 25.2% | 18.5% | 56.7% | 31.3 | 18.1% | 38.5% | 17.6% | 6.09% (active) | 41.9% | 55.2% | 36.7% | 67.5% |
| Cc1cc(C)c2c(=O)[nH]c(SCC(=O)Nc3cccc(S(=O)(=O)N(C)C)c3)nc2n1 | 104 | 91.9% | 122% | 97.8% | 107% | 88.3% | 96.3% | 95% | 93.2% | 90.9% | 101 | 94.1% | 95.8% | 87.6% | 58.4% | 114% | 139% | 97.3% | 100% |
